From PubChem BioAssay
The source made the active and inactive calls.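 How the source made its calls, unless noted: active means fluorescence slope higher than the sample average by over 3 SD (cut at about -0.22 in these data, passing the limit was not always enough); inactive means the rest.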

What was measured:
[1] = inhibitors of TNFa-induced NFkB p65 translocation, primary screen, imaging, HUVEC, MLSMR starter and 10KST1 sets (AID 438;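 active means inhibition above 20% together with a positive visual image hit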;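 further: compound added about 3h40 before a 20 min TNFalpha stimulation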;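 on inhibition: signal is the nuclear over cytoplasmic p65 intensity ratio per well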); conditions: HUVEC TNFa-induced p65 nuclear translocation; cell count: measured here: nuclei count (cytotoxicity indicator), at 2.08 µM; inhibition: at 2 µM, stronger effect = higher value, 0% TNFa-plus-vehicle, 100% no-TNFa wells
[2] = inhibitors of mutant huntingtin aggregation, primary screen, imaging, exon1htt(103Q)mCFP cells, high-content imaging (AID 483;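 active means visual image review flags a hit and inhibition of aggregation exceeds 20%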;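 further: compound exposure lasted 3 days before fixation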;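 on nuclei count: percent of the per-plate median nuclei count of sample wells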); conditions: exon1htt(103Q)mCFP cell line, aggregate imaging, at 2 µM; inhibition of aggregation: stronger effect = higher value; nuclei count: measured here: cell count, toxicity
[3] = inhibitors of E-selectin induction by TNFa, primary screen, imaging, HUVEC, immunofluorescence, MLSMR starter and 10KST1 sets (AID 487;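 active means visually confirmed hit in the image check and inhibition above 20%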;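 on inhibition: signal is fraction of cell area covered by stained E-selectin grains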;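 on nuclei count: 100% = median nuclei count of all wells on the same plate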); conditions: HUVEC TNFalpha-induced E-selectin immunofluorescence imaging, at 2 µM; inhibition: stronger effect = higher value; nuclei count: measured here: cell number, toxicity
[4] = biological target: Voltage-gated potassium channel subunit beta-2 (Rattus norvegicus) (UniProt P62483); assay: KvBeta enzyme negative modulators, primary screen, biochemical, NADPH fluorescence (AID 622); conditions: recombinant KvBeta, 4-cyanobenzaldehyde reduction, at 10 µM, stronger effect = higher value;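 further: slope of raw intensity against log time taken from 70 to 1610 s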
[5] = biological target: Voltage-gated potassium channel subunit beta-2 (Rattus norvegicus) (UniProt P62483); assay: KvBeta positive modulators, primary screen, biochemical, NADPH fluorescence (AID 623;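 active means NADPH fluorescence slope more negative than the mean of all samples by about 3 SD, 99.7% confidence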;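 further: fluorescence intensity change per second fitted from 20 to 320 s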); conditions: Recombinant KvBeta, NADPH fluorescence decrease slope, 10 min; at 10 µM; stronger effect = lower value
[6] = biological target: Alpha-2C adrenergic receptor (Homo sapiens) (UniProt P18825); assay: modulators of alpha2C/GIRK thallium flux, primary screen, cell-based, HEK293 alpha2C/GIRK1/2 (AID 624;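 active means fluorescence slope after compound addition differing from the mean of all screened samples at 99.7% confidence, in either direction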;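 further: slope of fluorescence ratio to pre-addition baseline per second over 15 to 24 s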); conditions: thallium flux BTC fluorescence, at 10 µM, actives lie on both sides
[7] = inhibitors of Sendai virus-induced IRF3 signaling, primary screen, TLR/RLR signaling modifier project, cell-based, Sendai virus stimulus, luciferase, 10K MLSCN set (AID 602276;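 active means inhibition at or above 50% at 10 µM; inactive means inhibition below 50%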;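 further: firefly luciferase from ISG56 promoter only with Renilla not read in this screen; 0% = Sendai virus plus DMSO and 100% = medium plus DMSO without virus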); conditions: HEK293 RL24 IRF3 luciferase reporter, at 10 µM, stronger effect = higher value
[8] = inhibitors of poly I:C-induced TLR3 signaling, primary screen, cell-based, poly I:C stimulus, luciferase, 10K MLSCN set (AID 602277;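 active means inhibition of the reporter signal at or above 50%; inactive means inhibition below 50%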); conditions: HEK293-TLR3 RL24 IRF3 luciferase reporter, at 10 µM, stronger effect = higher value

Voltage-gated potassium channel subunit beta-2 (Rattus norvegicus), sequence (P62483 whole entry, looked up): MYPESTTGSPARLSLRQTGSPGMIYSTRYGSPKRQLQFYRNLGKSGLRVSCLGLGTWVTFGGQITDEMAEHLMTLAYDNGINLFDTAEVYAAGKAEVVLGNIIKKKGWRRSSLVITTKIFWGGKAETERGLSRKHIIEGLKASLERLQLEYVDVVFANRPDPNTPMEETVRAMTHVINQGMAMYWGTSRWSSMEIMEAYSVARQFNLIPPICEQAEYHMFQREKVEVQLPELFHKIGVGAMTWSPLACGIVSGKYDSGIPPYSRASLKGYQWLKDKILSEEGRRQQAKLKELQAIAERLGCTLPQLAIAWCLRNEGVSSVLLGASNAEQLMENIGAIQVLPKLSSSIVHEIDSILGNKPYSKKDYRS
Alpha-2C adrenergic receptor (Homo sapiens), sequence (P18825 whole entry, looked up): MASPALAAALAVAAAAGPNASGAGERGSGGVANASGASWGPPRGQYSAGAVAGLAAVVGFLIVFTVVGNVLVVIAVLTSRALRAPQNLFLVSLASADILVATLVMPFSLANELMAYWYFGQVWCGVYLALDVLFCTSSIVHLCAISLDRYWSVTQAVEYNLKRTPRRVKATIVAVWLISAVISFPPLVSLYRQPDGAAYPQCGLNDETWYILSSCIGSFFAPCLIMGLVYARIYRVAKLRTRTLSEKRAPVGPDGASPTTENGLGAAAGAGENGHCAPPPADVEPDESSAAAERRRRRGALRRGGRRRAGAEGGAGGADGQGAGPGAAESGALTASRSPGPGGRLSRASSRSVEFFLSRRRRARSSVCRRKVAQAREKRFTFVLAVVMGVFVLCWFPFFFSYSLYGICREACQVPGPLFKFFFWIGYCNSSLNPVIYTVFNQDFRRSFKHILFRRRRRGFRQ

SMILES	cell count [1]	inhibition [1]	inhibition of aggregation [2]	nuclei count [2] [%]	inhibition [3]	nuclei count [3] [%]	fluorescence slope [4]	NADPH fluorescence slope [5]	slope [6]	inhibition [7]	inhibition [8]
C=CCn1c(SCC(=O)Nc2cccc(OC)c2)nnc1-c1cccnc1	619	-4.8% (inactive)	0.3% (inactive)	118	-52.7% (inactive)	104	-0.527 (inactive)	-9.5e-06 (inactive)	0.00671 (inactive)	10.5% (inactive)	16.9% (inactive)
CC1CCc2nn(CC(=O)Nc3ccc(F)cc3F)cc2C1 (stereo not drawn)	644	-2.3% (inactive)	-37.3% (inactive)	41.3	-2.5% (inactive)	111	-0.543 (inactive)	1.3e-05 (inactive)	0.00669 (inactive)	-5.03% (inactive)	21.4% (inactive)
CCCC(=O)Nc1cccc(NC(=O)CN2CCN(c3ccccc3OC)CC2)c1	693	-15.2% (inactive)	17.6% (inactive)	98.8	-61.4% (inactive)	104	-0.481 (inactive)	-4.6e-05 (inactive)	0.00587 (inactive)	-1.32% (inactive)	11.7% (inactive)
CC(C)(C)Cc1nc(-c2ccccn2)no1	379	0.8% (inactive)	-13.5% (inactive)	109	-71.1% (inactive)	115	-0.44 (inactive)	-2.3e-05 (inactive)	0.00439 (inactive)	-5.86% (inactive)	-18.2% (inactive)
Cc1noc(C)c1CSc1nc2cc(S(=O)(=O)N3CCOCC3)ccc2o1	515	-12.1% (inactive)	-33.5% (inactive)	135	-52% (inactive)	118	-0.478 (inactive)	-0.000262 (inactive)	0.00432 (inactive)	16.1% (inactive)	19.5% (inactive)
Cc1ccccc1OCCCN1C(=O)C(=O)c2cccc(C)c21	833	3.7% (inactive)	5% (inactive)	108	-81.4% (inactive)	113	-0.575 (inactive)	-5e-05 (inactive)	0.00604 (inactive)	5.45% (inactive)	-4.08% (inactive)
CCn1c(SCC(=O)N2CCOCC2)nc2c(c1=O)SC(C)C2 (stereo not drawn)	298	9.4% (inactive)	21.4% (inactive)	89.2	20% (inactive)	93.4	-0.542 (inactive)	-3.5e-06 (inactive)	0.00531 (inactive)	-5.39% (inactive)	4.93% (inactive)
CN1CCN(C(=O)c2ccc(CS(=O)(=O)c3c(Cl)cccc3Cl)o2)CC1	652	-0.5% (inactive)	11.9% (inactive)	96.9	-24.1% (inactive)	137	-0.515 (inactive)	-2.9e-05 (inactive)	0.00604 (inactive)	16.8% (inactive)	24.4% (inactive)
Cc1[nH]nc2c1C1(C(=O)N(Cc3ccc(Cl)cc3)c3ccccc31)C(C#N)=C(N)O2 (stereo not drawn)	358	1.4% (inactive)	-1.1% (inactive)	101	-24.6% (inactive)	114	-0.338 (inactive)	-3.4e-05 (inactive)	0.00523 (inactive)	12.5% (inactive)	0.315% (inactive)
CCN(CC)S(=O)(=O)c1ccc(NC2c3ccccc3C(=O)N2CCN2CCOCC2)cc1 (stereo not drawn)	534	-12.6% (inactive)	24.2% (inactive)	95.3	-147% (inactive)	128	-0.611 (inactive)	1.3e-05 (inactive)	0.00571 (inactive)	4.22% (inactive)	10.7% (inactive)
Cc1ccc(NC(=O)CC2C(=O)NC3CCCCC3N2C(=O)c2ccc(F)cc2)cc1C (stereo not drawn)	461	-10.3% (inactive)	-9.9% (inactive)	123	-55.7% (inactive)	178	-0.478 (inactive)	2.4e-05 (inactive)	0.00684 (inactive)	12.1% (inactive)	15.6% (inactive)
CCOC(=O)N1CCN(C(=O)CSc2nnc(COc3ccccc3)o2)CC1	596	4.7% (inactive)	-3.5% (inactive)	105	-3.6% (inactive)	112	-0.565 (inactive)	1.8e-05 (inactive)	0.00595 (inactive)	-13.9% (inactive)	10.1% (inactive)
CC(=O)Nc1c2c(nn1-c1ccc(C)cc1C)CSC2	570	0.9% (inactive)	9.6% (inactive)	95.7	33.7% (inactive)	103	-0.562 (inactive)	-5.2e-05 (inactive)	0.00674 (inactive)	-12.5% (inactive)	-10.7% (inactive)
COc1ccccc1N1CC(O)=C(c2nc3ccccc3c(=O)[nH]2)C1=N	399	1.4% (inactive)	22.7% (inactive)	62.7	-73.7% (inactive)	126	-0.546 (inactive)	-3.6e-05 (inactive)	0.00655 (inactive)	11.7% (inactive)	28.7% (inactive)
COCCn1c(COc2ccc(Cl)cc2)nnc1SCC(N)=O	424	3.4% (inactive)	7.6% (inactive)	93.8	-31.9% (inactive)	119	-0.586 (inactive)	-6e-05 (inactive)	0.00579 (inactive)	18.2% (inactive)	25.2% (inactive)
COCCNC(=O)Cn1cc2c(n1)CCCCC2	623	5.8% (inactive)	-19.8% (inactive)	110	-23.5% (inactive)	98.4	-0.529 (inactive)	-8.7e-05 (inactive)	0.00598 (inactive)	7.33% (inactive)	31.3% (inactive)
C=CCn1c(SCC(=O)NCCCC)nc2scc(-c3ccco3)c2c1=O	650	-6.7% (inactive)	2.2% (inactive)	120	-4.2% (inactive)	99.8	-0.444 (inactive)	-3.5e-05 (inactive)	0.00561 (inactive)	19.3% (inactive)	28.9% (inactive)
O=C(CCC(=O)N1CCc2ccccc2C1)N1CCN(S(=O)(=O)c2ccccc2)CC1	361	-2.5% (inactive)	-6.9% (inactive)	131	-14.3% (inactive)	102	-0.45 (inactive)	-1.8e-05 (inactive)	0.00506 (inactive)	-9.4% (inactive)	5.93% (inactive)
COCCN(CCOC)c1ncnc2c1cnn2-c1ccccc1	636	-8.5% (inactive)	-21.1% (inactive)	113	-14.8% (inactive)	107	-0.531 (inactive)	-2.1e-05 (inactive)	0.00603 (inactive)	-24.8% (inactive)	-50.6% (inactive)
CCCCCn1c(CN2CCN(c3cccc(Cl)c3)CC2)nc2c1c(=O)n(C)c(=O)n2C	775	0.9% (inactive)	-13% (inactive)	109	-32.5% (inactive)	113	-0.371 (inactive)	-6e-05 (inactive)	0.00648 (inactive)	-3% (inactive)	-10.4% (inactive)
CCCNC(=O)NC(C(=O)OC)C12CC3CC(CC(C3)C1)C2 (stereo not drawn)	308	-6.2% (inactive)	19.6% (inactive)	76.7	-52.3% (inactive)	123	-0.321 (inactive)	-1.6e-05 (inactive)	0.00242 (inactive)	12.2% (inactive)	23.2% (inactive)
CC(C)Cn1c(CN(Cc2ccccc2)Cc2ccccc2)nc2c1c(=O)n(C)c(=O)n2C	567	-1% (inactive)	1.4% (inactive)	124	-12.8% (inactive)	117	-0.518 (inactive)	-1.8e-05 (inactive)	0.00724 (inactive)	9.97% (inactive)	12.9% (inactive)
COc1ccc(Cn2nnnc2C(c2cccs2)N2CCOCC2)cc1 (stereo not drawn)	572	-4.8% (inactive)	-10.4% (inactive)	98.8	-10.4% (inactive)	114	-0.419 (inactive)	1.2e-06 (inactive)	0.00389 (inactive)	-1.07% (inactive)	-0.428% (inactive)
COc1ccc(OCCCC(=O)Nc2nncs2)cc1	296	22.6% (inactive)	12.8% (inactive)	95.6	-32.3% (inactive)	102	-0.294 (inactive)	-3.4e-05 (inactive)	0.00603 (inactive)	-0.71% (inactive)	5.99% (inactive)
COc1ccc(C2C(C(=O)N3CCCC3)c3cc(OC)c(OC)cc3C(=O)N2C)cc1 (stereo not drawn)	583	-21.8% (inactive)	7.8% (inactive)	111	-71.5% (inactive)	115	-0.544 (inactive)	-5.3e-05 (inactive)	0.00513 (inactive)	3.19% (inactive)	12.2% (inactive)
CC(C)OC(=O)CN1C(=O)C(C)(C)Oc2ccc(C(=O)NC3CC3)cc21	537	-6.7% (inactive)	18% (inactive)	104	-11.5% (inactive)	102	-0.496 (inactive)	-7.2e-05 (inactive)	0.00477 (inactive)	14.5% (inactive)	17.5% (inactive)
Cc1nc2c(-c3ccccc3)c(C)nn2c(C)c1CCC(=O)O	586	6.1% (inactive)	8.1% (inactive)	73	-61.1% (inactive)	103	-0.492 (inactive)	-2.4e-05 (inactive)	0.00603 (inactive)	13.6% (inactive)	20% (inactive)
CCCSc1nc(N)c(C#N)c(-c2ccc(C)cc2)c1C#N	683	10.1% (inactive)	-10.3% (inactive)	104	-31.9% (inactive)	141	-0.382 (inactive)	-6.2e-05 (inactive)	0.00536 (inactive)	3.6% (inactive)	9.67% (inactive)
